Inconclusive results are not listed. Calls of active or inactive are those of the source. The calls were made as follows, unless noted: active = hit-call score of the fitted dose curve at least 0.9, where 1 is the maximum; inconclusive = response in the unintended direction; inactive = score below 0.9.
Tests used:
DIO1 (gene 1733) = assay: CCTE_GLTED_hDIO1: CCTE's human Deiodinase 1 (DIO1) Inhibition Assay, Great Lakes Toxicology and Ecology Division (GLTED) Lab (AID 2283987);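 also: isolated human DIO1 enzyme in a cell-free setup rather than cells; enzyme activity read as free iodide liberated from substrate via Sandell-Kolthoff colorimetry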
Procedure, shortened: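 Chemicals are tested on human DIO1 without cells for 3 h. Uninhibited enzyme frees iodide, which speeds cerium(IV) reduction by arsenic and is read by spectrophotometry.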

[1] = TOX21_TRB_BLA_Agonist_Followup_viability: Viability Assessment in the Tox21 Thyroid Hormone Receptor beta Agonism Beta-lactamase (BLA) Follow-Up Assay (AID 2283956)
Procedure, shortened: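 TRb-bla HEK293T cells (GAL4-DBD/human TRb LBD) in 2% charcoal-stripped FBS medium were exposed 18 h at 37C to 11 concentrations in triplicate. CellTiter-Glo ATP luminescence was read after 30 min at room temperature, with bidirectional fitting against DMSO.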

THRB (gene 7068) [2] = molecular target: THRB (gene 7068) (UniProt P10828); assay: TOX21_TRB_COA_Agonist_Followup_ratio: Tox21 Thyroid Hormone Receptor beta Agonism through Coactivator Recruitment Follow-Up Assay, Ratio (AID 2283963; active = hit-call score of the fitted dose curve at least 0.9, where 1 is the maximum; inactive = score below 0.9)
Chain of THRB (gene 7068) (P10828 whole entry, looked up, the tested form may be a part): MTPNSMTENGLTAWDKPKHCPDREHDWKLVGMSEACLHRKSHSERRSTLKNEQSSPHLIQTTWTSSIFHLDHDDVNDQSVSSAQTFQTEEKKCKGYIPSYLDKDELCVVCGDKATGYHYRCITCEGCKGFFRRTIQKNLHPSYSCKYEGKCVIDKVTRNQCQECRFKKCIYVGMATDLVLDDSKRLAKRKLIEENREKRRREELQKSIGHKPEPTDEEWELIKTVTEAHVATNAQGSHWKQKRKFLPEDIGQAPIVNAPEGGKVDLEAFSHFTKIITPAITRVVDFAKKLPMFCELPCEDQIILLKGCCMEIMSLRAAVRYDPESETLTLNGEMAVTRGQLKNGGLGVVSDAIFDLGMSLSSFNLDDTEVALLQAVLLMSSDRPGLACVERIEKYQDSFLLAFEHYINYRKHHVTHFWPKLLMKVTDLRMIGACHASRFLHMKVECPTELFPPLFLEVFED
Procedure, shortened: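 Agonism is measured as coactivator recruitment in a purified-protein TR-FRET format, using GST-TRβ LBD at 5.0 nM, fluorescein-SRC-2 peptide at 200 nM and Tb-labeled anti-GST antibody at 2 nM. Values are 520:495 nm ratios relative to DMSO (0%) and T3 (100%).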

[3] = molecular target: Retinoic acid receptor RXR-alpha (Homo sapiens) (UniProt P19793); assay: TOX21_TR_RXR_BLA_Agonist_Followup_ratio: Tox21 Thyroid Hormone Receptor beta Retinoid X Receptor alpha (RXRa) Agonism Beta-lactamase (BLA) Follow-Up Assay, Ratio (AID 2283968)
Chain of Retinoic acid receptor RXR-alpha (Homo sapiens) (P19793 whole entry, looked up, the tested form may be a part): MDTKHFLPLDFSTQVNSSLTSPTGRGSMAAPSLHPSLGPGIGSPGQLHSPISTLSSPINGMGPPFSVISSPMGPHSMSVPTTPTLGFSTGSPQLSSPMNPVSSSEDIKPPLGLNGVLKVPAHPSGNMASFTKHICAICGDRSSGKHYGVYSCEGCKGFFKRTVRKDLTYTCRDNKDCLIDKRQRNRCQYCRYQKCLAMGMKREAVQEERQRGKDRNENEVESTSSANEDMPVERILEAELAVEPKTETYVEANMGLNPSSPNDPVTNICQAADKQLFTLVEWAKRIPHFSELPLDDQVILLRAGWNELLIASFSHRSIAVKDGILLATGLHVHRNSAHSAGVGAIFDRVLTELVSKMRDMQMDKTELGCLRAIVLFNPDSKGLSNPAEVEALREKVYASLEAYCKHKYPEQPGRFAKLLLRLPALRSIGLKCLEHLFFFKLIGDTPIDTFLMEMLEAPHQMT
From the text: GeneBLAzer RXRa-UAS-bla HEK293T assay (RXRa-bla) (ThermoFisherScientific Catalog No. K1697) was run in qHTS 1536 well format as a secondary assay for specificity of response in the TOX21_TR_GH3_LUC_Agonist assay.TOX21_TR_RXR_BLA_Agonist_Followup_ratio is an assay readout measuring reporter gene via receptor activity and designed using inducible reporter (beta lactamase induction) detected with GAL4 b-lactamase reporter gene. The signal is derived from the ratio of cleaved (ch2) to uncleaved (ch1) reporter gene substrate used as the measure of target activity.Data from the assay component TOX21_TR_RXR_BLA_Agonist_Followup_ratio was analyzed into 1 assay endpoint. This assay endpoint, TOX21_TR_RXR_BLA_Agonist_Followup_ratio, was analyzed in the positive analysis fitting direction relative to DMSO as the negative control and baseline of activity. Using a type of inducible reporter, gain-of-signal activity can be used to understand changes in the reporter gene as they relate to the gene RXRA. Furthermore, this assay endpoint can be referred to as a primary readout, because this assay has produced multiple assay endpoints and this ratio serves a reporter gene function to understand target activity. To generalize the intended target to other relatable targets, this assay endpoint is annotated to the nuclear receptor intended target family, where subfamily is non-steroidal.
After5-h incubation at 37C/5% CO2 for cell attachment, 23 nL of follow-up compounds dissolved in DMSO, 11 concentrations in triplicate, and the positive control (9-cis retinoic acid) were transferred to the assay plates using a Pintool station. The assay plates were incubated at 37C/5% CO2 for 16h. One microliter of LiveBLAzer FRET-B/GCCF4-AM substrate (Life Technologies) was added to each well using an FRD. After 2-h incubation at room temperature, the fluorescence intensity was measured using an Envision plate reader (Perkin Elmer). Data were expressed as the ratio of 460:530 nm.

[4] = TOX21_TR_RXR_BLA_Agonist_Followup_viability: Viability Assessment in the Tox21 Thyroid Hormone Receptor beta Retinoid X Receptor alpha (RXRa) Agonism Beta-lactamase (BLA) Follow-Up Assay (AID 2283970)
Procedure, shortened: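 RXRa-UAS-bla HEK293T cells seeded at 2,500/well in phenol red-free DMEM with 2% charcoal-stripped FBS, exposed to compound 16h at 37C/5% CO2 in qHTS. Viability read by CellTiter-Glo ATP luminescence; bidirectional fitting against DMSO baseline, signal loss indicating cytotoxicity.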

THRB (gene 7068) [5] = molecular target: THRB (gene 7068) (UniProt P10828); assay: TOX21_TRB_BLA_Antagonist_Followup_ratio: Tox21 Thyroid Hormone Receptor beta Antagonism Beta-lactamase (BLA) Follow-Up Assay, Ratio (AID 2283958)
Procedure, shortened: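 GAL4-DBD/human TRβ-LBD fusion in GeneBLAzer UAS-bla HEK293T cells, 3,000 cells/well in phenol red-free DMEM with 2% charcoal-stripped FBS; compounds at 11 concentrations in triplicate, 18 h at 37C. CCF4-AM substrate 2 h, 460:530 nm ratio relative to DMSO.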

[6] = TOX21_TRB_BLA_Antagonist_Followup_viability: Viability Assessment in the Tox21 Thyroid Hormone Receptor beta Antagonism Beta-lactamase (BLA) Follow-Up Assay (AID 2283961)
From the text: The GeneBLAzer TRb-UAS-bla HEK293T assay kit for human TRb (ThermoFisherScientific Catalog No. K1684) was used as a secondary assay for specificity (TRb-bla).This assay contained the ligand-binding domain (LBD) of the human TRb fused to the DNA-binding domain of GAL4 stably integrated in the GeneBLAzer UAS-bla HEK293Tcell line. The reporter gene, b-lactamase, is under the transcriptional control of a UAS that binds the GAL4 DNA-binding domain. A cell viability assay was run in parallel for these cells as well using the CellTiter-Glo viability assay kit.TOX21_TRB_BLA_Antagonist_Followup_viability is a component of the TOX21_TRB_BLA_Antagonist_Followup assay. This component measures cell viability using the CellTiter-Glo Luciferase-coupled ATP quantitation.TOX21_TRB_BLA_Antagonist_Followup_viability used a type of viability reporter where loss-of-signal activity can be used to understand changes in the cell viability. Furthermore, this assay endpoint can be referred to as a secondary readout, because this assay has produced multiple assay endpoints where this one serves a viability function. To generalize the intended target to other relatable targets, this assay endpoint is annotated to the cell cycle intended target family, where the subfamily is cytotoxicity. […]

THRB (gene 7068) [7] = molecular target: THRB (gene 7068) (UniProt P10828); assay: TOX21_TRB_COA_Antagonist_Followup_ratio: Tox21 Thyroid Hormone Receptor beta Antagonism through Coactivator Recruitment Follow-Up Assay, Ratio (AID 2283967)
Procedure, shortened: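 Cell-free TR-FRET: GST-TRb LBD (5.0 nM) with fluorescein-SRC-2 peptide (200 nM) and Tb anti-GST antibody (2 nM), 0.10% BSA. 520:495 nm emission ratio normalized to DMSO (0%) and T3 (100%).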

[8] = molecular target: Retinoic acid receptor RXR-alpha (Homo sapiens) (UniProt P19793); assay: TOX21_TR_RXR_BLA_Antagonist_Followup_ratio: Tox21 Thyroid Hormone Receptor beta Retinoid X Receptor alpha (RXRa) Antagonism Beta-lactamase (BLA) Follow-Up Assay, Ratio (AID 2283972)
Procedure, shortened: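 Compounds were tested in triplicate at 11 concentrations on RXRa-bla HEK293T cells for 16 h. Substrate cleavage ratio, normalized to DMSO, gave the endpoint.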

[9] = TOX21_TR_RXR_BLA_Antagonist_Followup_viability: Viability Assessment in the Tox21 Thyroid Hormone Receptor beta Retinoid X Receptor alpha (RXRa) Antagonism Beta-lactamase (BLA) Follow-Up Assay (AID 2283979)
Procedure, shortened: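 RXRa-bla HEK293T cells (2,500/well, phenol red-free DMEM, 2% charcoal-stripped FBS) were attached 5 h, then exposed to compounds at 11 concentrations in triplicate for 16 h at 37C. Viability measured by CellTiter-Glo ATP luminescence, bidirectional fitting versus DMSO.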

With `CCCCCCCc1ccc(O)cc1` the AC50 (DIO1 (gene 1733)) was 77 µM (active).
With `O=c1ssc(Cl)c1Cl` the AC50 (DIO1 (gene 1733)) was 0.149 µM (active).
In the case of `CCC1(c2ccccc2)C(=O)N=C(O)NC1=O` (stereo unspecified), the outcome [1] is reported as “inactive”, the outcome (THRB (gene 7068) [2]) is reported as “inactive” and the outcome [3] is reported as “inactive”. The outcome [4] was “inactive”.
In the case of `CO/N=C(/C(=O)OC)c1ccccc1COc1ccccc1C`, the AC50 (THRB (gene 7068) [5]) is reported as 23.1 µM (active), the outcome [6] is reported as “inactive” and the outcome (THRB (gene 7068) [7]) is reported as “inactive”. The outcome [8] was “inactive” and the outcome [9] was “inactive”.
For `CC(Cc1ccc(OCC(=O)O)cc1)NCC(O)c1csc(C(F)(F)F)n1` (stereo unspecified), the outcome [1] was “inactive”, the outcome (THRB (gene 7068) [2]) was “inactive” and the outcome [3] was “inactive”. For the same compound, the outcome [4] was “inactive”.
For `C=CC(=O)OCC(F)(F)C(F)F`, the AC50 (DIO1 (gene 1733)) was 19.8 µM (active).
In the case of `COC(=O)C(F)(F)C(F)(F)OC(F)(C(F)(F)F)C(F)(F)OC(F)=C(F)F` (stereo unspecified), the AC50 (DIO1 (gene 1733)) is reported as 0.494 µM (active).
With `O=C(O)C(Cl)Cl` the outcome [1] was “inactive”, the outcome (THRB (gene 7068) [2]) was “inactive” and the outcome [3] was “inactive”. The outcome [4] was “inactive”.
